MEKK2 mut-MEK5 – signal of MEK5 binding to mutant human MEKK2 PB1 domain | AID 1530 | actives 0.35% (n = 290,000) | bead flow cytometry, Alexa488-MEK5 binding to MEKK2 mutant | percent response, % at 10 µM; in the data active = percent response above about 24%, passing the limit was not always enough
Beta2AR agonist – activates human beta-2 adrenergic receptor causing internalization; P07550; Am2.2-beta2AR cells, FAP receptor internalization, flow cytometry; response, % (test concentration not listed); actives 0.43% (n = 340,000);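 active = response above a set limit, near 3 SD of response in nonfluorescent compounds, cut at about 42% in these data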
GRK2 aptamer HTS – human GRK2 inhibition via aptamer displacement. actives 0.59% (n = 330,000). inhibition of aptamer binding, % at 10 µM. P25098. bead flow cytometry, FAM-aptamer displacement from GRK2;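 active = inhibition of aptamer binding above 40%, roughly 3 SD of noise, on plates passing a quality check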;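 note: median bead fluorescence of bound FAM aptamer so fluorescent compounds give negative values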
Target sequence (P25098 whole entry, looked up): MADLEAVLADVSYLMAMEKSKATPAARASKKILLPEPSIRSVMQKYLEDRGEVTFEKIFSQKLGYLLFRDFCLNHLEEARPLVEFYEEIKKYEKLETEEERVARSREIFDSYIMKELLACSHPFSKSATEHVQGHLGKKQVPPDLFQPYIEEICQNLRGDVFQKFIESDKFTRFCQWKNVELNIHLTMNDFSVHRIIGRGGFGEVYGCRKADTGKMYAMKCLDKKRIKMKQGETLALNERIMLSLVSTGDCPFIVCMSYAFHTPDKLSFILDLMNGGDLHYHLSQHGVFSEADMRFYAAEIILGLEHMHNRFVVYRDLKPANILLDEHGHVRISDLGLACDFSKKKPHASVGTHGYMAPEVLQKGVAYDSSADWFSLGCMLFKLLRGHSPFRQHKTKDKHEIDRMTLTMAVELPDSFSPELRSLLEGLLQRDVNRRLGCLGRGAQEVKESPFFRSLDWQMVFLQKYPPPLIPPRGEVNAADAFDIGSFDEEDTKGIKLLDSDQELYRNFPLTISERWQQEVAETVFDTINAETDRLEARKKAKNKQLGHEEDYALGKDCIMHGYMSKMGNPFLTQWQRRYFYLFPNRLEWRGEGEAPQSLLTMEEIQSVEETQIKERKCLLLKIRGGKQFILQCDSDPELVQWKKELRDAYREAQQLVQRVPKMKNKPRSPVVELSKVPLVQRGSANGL
MEKK2wt PB1 HTS – raises or lowers MEK5 binding to wildtype human MEKK2 PB1 domain; AID 1531; bead flow cytometry, Alexa488-MEK5 binding to MEKK2 WT; actives lie on both sides; actives 1.1% (n = 290,000); binding response (% of control), % at 10 µM; in the data active = binding response below about 67% or above about 130%
MEKK3 PB1 HTS – modulators (inhibitors or enhancers) of MEK5 binding to human MEKK3 PB1 domain. bead-based flow cytometry, Alexa488-MEK5 binding to MEKK3; actives lie on both sides; 0 = blocked by unlabeled MEK5, 100 = vehicle. actives 1.4% (n = 290,000). binding response (% of control), % at 10 µM. Q99759. AID 1529;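 active = binding response more than 3 SD above or below the average of its plate-row segment, actives on both sides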;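 note: Alexa488 bead fluorescence after subtracting the streptavidin-only scavenger bead signal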
B2AR ag CP1 – activates human beta-2 adrenergic receptor; Am2.2-beta2AR cells, FAP surface receptor, flow cytometry; active compounds read low; shares compounds with Beta2AR agonist; actives 25% (n = 1,100); percent response (surface receptor), % at 10 µM;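 active = surface receptor percent response at or below 58%, roughly 3 SD from nonfluorescent compounds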
B2AR FAP counter – fluorescence artifact in beta-2AR agonist FAP counterscreen. Am2.2 cells, FAP fluorogen flow cytometry; active compounds read low. shares compounds with Beta2AR agonist. calls only at 10 µM. 1,100 tested, under 10 active. AID 588765;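 active = percent response below a set limit in fluorescence channel 1 and below 50% in channel 8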
The depositor's hits bear a star; i = inactive; ? = inconclusive; · = no result shown; + = active, no number. Shown are actives, neighbours in structure and some others; about 2.9% of the full set was active somewhere.

SMILES	MEKK2 mut-MEK5	Beta2AR agonist	GRK2 aptamer HTS	MEKK2wt PB1 HTS	MEKK3 PB1 HTS	B2AR ag CP1	B2AR FAP counter
CC(Oc1ccc(Cl)cc1Cl)c1nc(-c2ccc(NC(=O)c3ccccn3)cc2)no1 (configuration not stated)	6	82*	1	111	110	9.7*	i
CCCCc1ccc(NC(=O)CSc2nc(=O)n(CCN(CC)CC)c3c2CCCC3)cc1	·	43*	1	·	·	103	i
COc1ccc(CN2CCC(Oc3ccc(C(=O)N4CCCC4)cc3)CC2)c(F)c1	2	26	3	110	101	107	i
CC(=O)Nc1ccc(C(=O)NNC(=O)c2cccs2)cc1	-3	0	2	85	85	·	·
CC(C)NC(=S)NNc1ncnc2sc3c(c12)CC(C)(C)OC3	·	6	1	·	·	·	·
COc1ccccc1CNC(=O)c1ccccc1NC(=O)C1=C(C)OCCS1	-3	-3	3	93	93	·	·
Cc1nc([N+](=O)[O-])c(Br)n1Cc1ccc(Cl)c(Cl)c1	1	58*	·	102	103	96	i
O=C(CN1CCOCC1)N1CCN(c2nnc(-c3ccccc3)c3ccccc23)CC1	7	69*	0	109	109	59	i
COc1cc(C(=O)Nc2nc3ccccc3s2)ccc1OCc1c(C)noc1C	5	53*	0	113	103	108	i
CC(C)C[C@H](NC(=O)OC(C)(C)C)C(=O)N[C@@H](CO)[C@H](O)[C@@H]1C[C@@H]1C(=O)NC1CCCCC1	1	2	0	100	104	·	·
Cn1cc(/C=N/NC(=O)c2cc3cc(Br)ccc3o2)c2ccccc21	-2	-5	2	99	105	·	·
Cc1ccc(Cl)cc1NC(=O)c1cc2ccccc2cc1O	-26	44*	3	?	?	95	i
N#Cc1c(NC(=O)CSc2ncccn2)oc(-c2ccccc2)c1-c1ccccc1	-4	49*	0	92	90	117	i
Oc1ccccc1Nc1nc(NCC2CCCO2)c2ccccc2n1 (configuration not stated)	·	47*	0	·	·	8.6*	+
Cc1cc(C)cc(NC(=O)C(OC(=O)c2sccc2C)c2ccccc2)c1 (configuration not stated)	0	64*	0	103	100	95	i
CCCCCCCCn1ccc(=N)cc1	3	7	0	98	101	·	·
COc1cc(-c2noc(C)c2C(=O)NCCCN2CCCC2=O)cc(OC)c1OC	·	4	3	·	·	·	·
Cc1cc(Nc2ccccc2)nn1C(=O)c1ccc(Br)cc1	1	50*	0	107	101	121	i
COc1ccc(C2/C=C\CN(Cc3ccc(N(C)C)cc3)CC(=O)N2Cc2ccc(F)cc2)cc1 (configuration not stated)	3	97*	2	102	106	27*	i
Cc1ccc2cccc(NS(=O)(=O)c3ccccc3)c2n1	4	·	0	104	100	119	i
Cc1cccc(C(=O)Nc2cccc(OC(=O)c3cccc(C)c3)c2)c1	12	2	1	115	109	·	·
CC1(C(=O)NNC(=O)c2ccc([N+](=O)[O-])cc2)CC1(Br)Br (configuration not stated)	-1	5	0	96	97	·	·
CC(Oc1ccc(C(=O)NCCc2ccccc2)cc1)C(=O)O (configuration not stated)	-1	-7	0	99	106	·	·
CCCC(C(=O)NC(C)(C)C)N(CC1CCCO1)C(=O)CNS(=O)(=O)c1ccc(F)cc1 (configuration not stated)	0	5	0	102	104	·	·
O=C(COC(=O)C1CC(=O)N(Cc2ccccc2)C1)Nc1cccc([N+](=O)[O-])c1 (configuration not stated)	·	0	5	·	·	·	·
CSc1ccc(CN2CCC(Oc3ccc(C(=O)N4CCCC4)cc3)CC2)cc1	-5	51*	3	104	96	70	i
COc1cc(-c2cccs2)cc(=O)c2c(C)oc(C)c12	-1	-12	0	94	99	112	i

Screening data (PubChem)
